Screening results: PubChem, several laboratories
E coli growth-1 – E. coli growth inhibition, primary screen, OD600; 330,000 compounds, 0.21% hits; OD600 absorbance (no concentration beside the values); AID 1053175, 2014; Escherichia coli growth, 23 h; hits give low values;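 active means OD600 absorbance below the run mean of sample wells minus 3.6 SD, in any replicate, cut at about 0.56 in these data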
AddAB inh – growth inhibition of E. coli expressing H. pylori AddAB, primary screen, AddAB inhibitor project, absorbance | inhibition, % at 11.9 µM | 330,000 compounds, 0.29% hits; in the data active means inhibition above about 12%
Tat export inh – E. coli Tat export inhibitors, primary screen, MC4100, TorA-mCherry reporter, fluorescence, single point | inhibition, % at 10 µM | 340,000 compounds, 0.036% hits;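 active means mean replicate inhibition at least 50% and at least half of replicates individually reaching 50%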;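 further: exported cargo escapes ClpAP degradation while cytoplasmic cargo is degraded and loses fluorescence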
E coli growth-2 – E. coli V3065 growth inhibition, primary screen, counter-screen for AddAB inhibitor project, absorbance, OD600; 18 h; inhibition, % at 11.9 µM; 330,000 compounds, 0.27% hits; AID 449728, 2010;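 active means inhibition above the campaign's mean inhibition across all tested compounds plus 3 SD, cut at about 9.9% in these data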;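 further: uninfected addAB+ strain grown without phage in ampicillin broth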
phage Ecoli inh – growth loss of phage-infected E. coli, primary screen, RecBCD inhibitor project, absorbance, with phage, HTS; inhibition, % at 11.9 µM; 360,000 compounds, 0.26% hits; AID 651602, 2012; in the data active means inhibition above about 11%
RecBCD conf – growth loss of phage-infected RecBCD+ E. coli, confirmation, RecBCD inhibitor project, absorbance, E. coli V66, T4 gene 2 phage; 890 compounds, 45% hits; inhibition, % at 11.9 µM; shares compounds with phage Ecoli inh; E. coli V66 + T4 2- phage, growth OD;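 active means mean inhibition over triplicates exceeding the hit threshold derived in the original primary screen, cut at about 11% in these data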
Ecoli viability – E. coli viability inhibition, counter-screen for RecBCD inhibitor project, absorbance, high throughput; shares compounds with phage Ecoli inh; absorbance (OD) growth; inhibition, % at 11.9 µM; 890 compounds, 29% hits; AID 651983, 2013; in the data active means inhibition above about 20%;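 further: E. coli strain V66 grown with compound alone and no phage infection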
AddAB phage OD – growth loss of phage-infected AddAB-carrying E. coli, confirmation, counter-screen for RecBCD inhibitor project, absorbance, E. coli V3065, T4 phage; shares compounds with phage Ecoli inh; E. coli expressing H. pylori AddAB + T4 phage, OD growth; gene 2 mutant T4, recBCD-deleted host; inhibition, % at 11.9 µM; 890 compounds, 45% hits; AID 651984, 2013;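 active means mean inhibition above the solvent-only control wells' mean plus 3 SD, cut at about 22% in these data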;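 further: higher means less bacterial growth from phage killing when AddAB is blocked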
Each line names hits and unclear results; the compound was inactive in the other large screens (follow-up assays come after a bar, where shown). Compounds with a hit are over-represented: about 0.51% of the library has one in this group of screens.

O=C1C=CC(n2cc(F)c(=O)[nH]c2=O)O1 (stereo not given)	phage Ecoli inh 24 (no result: E coli growth-1, AddAB inh, Tat export inh, E coli growth-2) | RecBCD conf 32 | Ecoli viability 22 | AddAB phage OD 46
NC(=NOC(=O)Nc1ccccc1)c1ncc([N+](=O)[O-])s1	none (no result: AddAB inh, Tat export inh, E coli growth-2, phage Ecoli inh)
FC(F)(F)c1cccc(NC(=S)NCc2ccc(Cl)cc2)c1	phage Ecoli inh 13 | RecBCD conf inactive | Ecoli viability inactive | AddAB phage OD inactive
O=[N+]([O-])c1ccc2nc(-c3ccc(Cl)cc3)[nH]c2c1	phage Ecoli inh 11 | RecBCD conf inactive | Ecoli viability inactive | AddAB phage OD inactive
CC(CC=NNC(=O)COc1cc(Cl)ccc1Cl)c1ccccc1 (stereo not given)	none (no result: AddAB inh, Tat export inh, E coli growth-2, phage Ecoli inh)
Cc1ccc2ccc3cccnc3c2n1	none (no result: E coli growth-1)
CC(C)(C)OC(=O)CC1CC=CCC(CC(=O)N(CCO)Cc2ccccc2)C(=O)NC(c2ccccc2)COC1=O (stereo not given)	none (no result: AddAB inh, Tat export inh, E coli growth-2, phage Ecoli inh)
O=c1c(O)cccc2cc(O)c(O)c(O)c12	Tat export inh 53, E coli growth-2 11, phage Ecoli inh 14 | RecBCD conf inactive | Ecoli viability inactive | AddAB phage OD inactive
CCC(C)NC(=O)C1c2ccccc2C(=O)N1Cc1cc(OC)ccc1OC (stereo not given)	phage Ecoli inh 14 | RecBCD conf inactive | Ecoli viability inactive | AddAB phage OD inactive
O=C(NCc1ccco1)c1ccc(Cn2cc([N+](=O)[O-])cn2)o1	none
CN(C)CCOc1ccc(-c2c(-c3ccsc3)sc3ccccc23)cc1	none (no result: E coli growth-1)
Cc1nc(N)nc(N)c1/C=C/C(C)(C)c1ccc(Cl)cc1	E coli growth-1 0.069, phage Ecoli inh 100 (no result: AddAB inh, E coli growth-2) | RecBCD conf 82 | Ecoli viability 89 | AddAB phage OD 100
CCOC(=O)C(C#N)=NNc1ccc(S(=O)(=O)Nc2nc(C)cc(C)n2)cc1	none (no result: AddAB inh, Tat export inh, E coli growth-2, phage Ecoli inh)
O=C(Cc1cnn(-c2ccccc2)c1)c1ccc(O)c(O)c1O	phage Ecoli inh 11 | RecBCD conf inactive | Ecoli viability inactive | AddAB phage OD inactive
CCC(C)CCN1C(N(C)C)=NCC1Cc1ccccc1 (stereo not given)	none (no result: AddAB inh, Tat export inh, E coli growth-2, phage Ecoli inh)
COc1cccc(-c2cnc(C(O)c3cc(C)cc(C)c3)[nH]2)c1 (stereo not given)	phage Ecoli inh 13 (no result: E coli growth-1, AddAB inh, Tat export inh, E coli growth-2) | RecBCD conf inactive | Ecoli viability inactive | AddAB phage OD inactive
